High-throughput results from PubChem.
An excerpt weighted towards active compounds, which were near 2.7% of everything screened.
ATXN2 expr inh – ATXN2 expression inhibition; HEK-293 ATXN2-luciferase reporter, luminescence, 24 h; Potency, µM (doses to about 57 µM), inactives show at the top dose activity change, negative = inhibition, hits mostly inhibitors; 360,000 compounds, 0.72% hits; AID 1745845; note: % is set by controls: 0 for no effect and ±100 for the full control effect; nearly all actives have a fitted effect of over 55% in size
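qHTS (up to 57 uM final) was run with 24 h compound exposure of reporter cells at 37 °C. Each well was multiplexed: SteadyGlo luminescence measured ATXN2-luciferase expression after a fluorogenic Gly-Phe-AFC viability readout (25 uM final).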
TGFb SMAD3 inh – blocks TGF-b signaling. HepG2 CAGA-GFP TGF-b/SMAD3 reporter, GFP fluorescence, 18 h; TGF-beta stimulated, 500 pg/mL final. 410,000 compounds, 1.2% hits. Potency, µM (series often up to 46.1 µM), for inactives: top-dose activity, negative = inhibition, actives largely listed as inhibitors; note: % is set by controls: 0 for no effect and ±100 for the full control effect; nearly all actives have a fitted effect of over 65% in size
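GFP signal (ex488/em500-530) from TGF-beta-stimulated HEPG2 CAGA-GFP cells, 500 pg/mL final, 18 h at 37 degrees C in DMEM plus 1% FBS, normalized to unstimulated and DMSO-stimulated controls.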
12-LOX inh – blocks human arachidonate 12S-lipoxygenase; 580,000 compounds, 1.1% hits; Potency, µM (top dose mostly 108 µM), for the others: top-dose activity change, negative = inhibition, actives largely listed as inhibitors; purified 12hLO, xylenol orange hydroperoxide absorbance; note: % is set by controls: 0 for no effect and ±100 for the full control effect
Target sequence (P18054 whole entry, looked up): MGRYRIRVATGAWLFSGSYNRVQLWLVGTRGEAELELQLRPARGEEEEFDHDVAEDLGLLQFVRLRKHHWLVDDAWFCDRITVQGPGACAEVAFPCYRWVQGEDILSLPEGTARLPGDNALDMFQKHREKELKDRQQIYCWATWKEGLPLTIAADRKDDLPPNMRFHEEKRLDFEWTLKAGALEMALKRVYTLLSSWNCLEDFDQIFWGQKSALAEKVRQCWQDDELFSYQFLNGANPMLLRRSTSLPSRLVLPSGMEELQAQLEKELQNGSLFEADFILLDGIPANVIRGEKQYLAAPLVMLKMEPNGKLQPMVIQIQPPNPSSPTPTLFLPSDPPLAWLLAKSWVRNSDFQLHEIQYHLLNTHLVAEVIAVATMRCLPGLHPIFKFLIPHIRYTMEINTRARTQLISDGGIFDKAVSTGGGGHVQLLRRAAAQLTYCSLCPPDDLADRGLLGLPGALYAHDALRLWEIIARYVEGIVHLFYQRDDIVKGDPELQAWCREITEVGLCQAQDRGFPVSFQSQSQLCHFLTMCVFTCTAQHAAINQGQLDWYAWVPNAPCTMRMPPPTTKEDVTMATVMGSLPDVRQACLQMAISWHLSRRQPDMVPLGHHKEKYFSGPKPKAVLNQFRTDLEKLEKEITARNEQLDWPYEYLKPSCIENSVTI
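Hydroperoxide product was detected by ferrous iron/xylenol orange as the 573 to 405 nm absorbance ratio. Arachidonic acid at 40 uM (final) was turned over for 30 min at room temperature by 150 nM human 12hLO, pH 7.0 Hepes buffer, after 15 min compound preincubation.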
ATXN viability – cell viability loss in ATXN counter-screen. S2 cells (HEK-293 line with an ATXN2-luciferase reporter) viability, CellTiter-Fluor protease fluorescence, 24 h. Potency, µM (highest dose often 56.7 µM), hits mostly cytotoxic. 400,000 compounds, 0.49% hits. AID 651635; note: nearly all actives have a fitted effect of over 40% in size
HepG2 tox-1 – kills HepG2 cells in TGF-b inhibitor counter-screen; Potency, µM (titrated, usually from 46.1 µM), without a hit: at the highest dose activity change, negative = cytotoxicity, most hits filed as cytotoxic; HepG2 CAGA-GFP viability, ATP luminescence, 18 h; 410,000 compounds, 0.76% hits
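CellTiter-Glo luminescence gave cytotoxicity after 18 hours at 37 degrees C. The cells were HepG2 CAGA-GFP in 1% FBS DMEM, stimulated with 500 pg/mL TGF-beta after compound addition. %Activity was normalised to no-cell wells (complete cell-killing) and DMSO (no toxicity), and curves were fitted and classified.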
TGFb CAGA inh – confirmation of TGF-b signaling inhibitors in HepG2 reporter cells; HepG2 CAGA-GFP TGF-b reporter, GFP fluorescence, 18 h; cells stimulated with TGF-beta, 500 pg/mL; Potency, µM (top dose mostly 46.1 µM), for inactives: at the top dose activity, negative = inhibition, actives largely listed as inhibitors; shares compounds with TGFb SMAD3 inh; 1,600 compounds, 63% hits; note: % is set by controls: 0 for no effect and ±100 for the full control effect; nearly all actives have a fitted effect of over 65% in size
HepG2 tox-2 – counter-screen for TGF-b inhibitors: cytotoxicity in HepG2 cells; shares compounds with TGFb SMAD3 inh; HepG2 CAGA-GFP viability, ATP luminescence, 18 h; cells stimulated with TGF-beta, 500 pg/mL; Potency, µM (doses to about 46.1 µM), without a hit: at the top dose activity, negative = cytotoxicity, most hits filed as inhibitors; 1,600 compounds, 27% hits; AID 720535; note: % is set by controls: 0 for no effect and ±100 for the full control effect; nearly all actives have a fitted effect of over 70% in size
TGFb CCL64 inh – blocks TGF-b signaling in CCL64 reporter cells | shares compounds with TGFb SMAD3 inh | CCL64 CAGA-GFP reporter, TGF-b stimulated, GFP fluorescence, 18 h | Potency, µM (highest dose often 46.1 µM), for the others: at the top dose activity, negative = inhibition, hits mostly inhibitors | 1,600 compounds, 41% hits | AID 720536; note: nearly all actives have a fitted effect of over 65% in size
COP TGFb inh – TGF-b inhibition validated with COP promoter | HepG2 COP-GFP TGF-b reporter, GFP fluorescence, 18 h; cells stimulated by added recombinant TGF-beta | 1,600 compounds, 3% hits | AID 720537 | shares compounds with TGFb SMAD3 inh | Potency, µM (series often up to 46.1 µM), for the others: at the top dose activity, negative = inhibition, usual class: inhibitors; note: nearly all actives have a fitted effect of over 70% in size
* hit, by the source's call; i = inactive; u = inconclusive; x = no result given; [ ] = dose if it differs, or a comment. Calls come from the whole dose curve; as a rule, active = well fitted curve in the direction sought with a large enough effect; inconclusive = small, poorly fitted or top-dose-only effect, or another doubt; inactive = no such curve, though single readings can be large; an effect the other way counts as inactive or inconclusive. Potency is the fitted concentration of half-maximal effect.

SMILES | ATXN2 expr inh | TGFb SMAD3 inh | 12-LOX inh | ATXN viability | HepG2 tox-1 | TGFb CAGA inh | HepG2 tox-2 | TGFb CCL64 inh | COP TGFb inh
O=C(/C=C/c1cccc([N+](=O)[O-])c1)c1ccc([N+](=O)[O-])o1 | u | 1.3µM* | -5% | 3.5µM* | 4.5µM* | 2.9µM* | 8.2µM* | 1.6µM* | u
CCCNC(=O)/C(=C/c1cn(S(=O)(=O)N(C)C)c2ccccc12)NC(=O)c1ccccc1OC | x | x | -26% | x | x | x | x | x | x
CC(C)n1nc(C(=O)N2CCN(c3ncccn3)CC2)c2ccccc2c1=O | x | x | 1% | x | x | x | x | x | x
CCC(C)Oc1cc(-c2ccnc(Nc3cccc(Cl)c3)n2)ccn1 (centres undefined) | u | 7.1µM* | -21% | i | 2% | 5.8µM* | u | 6.5µM* | 42%
CCCCCCCCCC[n+]1cccc(Br)c1 | x | u | x | x | -30% | x | x | x | x
Nc1ncnc2c1ncn2C1C[C@H](O)[C@@H](CO)O1 (some centres undefined) | x | x | 10% | x | x | x | x | x | x
O=C(NCc1ccc(F)cc1)N(Cc1ccc(Cl)c(Cl)c1)Cc1ccccn1 | x | x | -2% | x | x | x | x | x | x
CCc1cccc2c1NC(=O)C21N2CCCC2C(C(=O)c2ccc3ccccc3c2)C12C(=O)Nc1ccccc12 (centres undefined) | 7% | u | -11% | u | -25% | x | x | x | x
NC1CC(c2cc(N3CCN(c4cnccn4)CC3)nc(C3CC3)n2)C1 (centres undefined) | x | x | 25% | x | x | x | x | x | x
CC(C)(C)c1cc(C=O)cc(C(C)(C)C)c1O | 4% | x | 2% | i | x | x | x | x | x
COCCCNC(=O)C1CCN(C(=O)c2cc3sccc3n2Cc2ccc(F)cc2)CC1 | 6% | 1% | 2% | i | -19% | x | x | x | x
COc1ccc(C(c2c(O)ccc3ccccc23)N2CCOCC2)c(OC)c1 (centres undefined) | -48% | 6.3µM* | u | x | -114% | u | 23µM* | u | u
CCOC(=O)c1c(NC(=O)COC(=O)c2ccc(Cl)nc2)sc(C(=O)N(C)C)c1C | 8% | 8% | -14% | i | -8% | x | x | x | x
O=S(=O)(Nc1cccc2cccnc12)c1ccccc1F | x | x | 26% | x | x | x | x | x | x
O=C1NC(Cc2ccc(O)cc2)c2nc3ccc(Cl)cc3c(=O)n2-c2cc3ccccc3cc21 (centres undefined) | u | 7.9µM* | -88% | u | 13% | 8.2µM* | u | 5.8µM* | 45%
O=C(CCC(=O)c1ccc(F)cc1)OCc1cc(-c2ccccc2)no1 | x | x | -15% | x | x | x | x | x | x
Cc1cc(C(=O)CSc2nncs2)c(C)n1Cc1ccco1 | -29% | 0% | 2% | i | 20% | x | x | x | x
COc1ccc(/C=C/C(=O)c2cc(F)ccc2OC(=O)c2ccccc2)cc1OC | -8% | 8.9µM* | 13% | u | -56% | u | -2% | u | 0%
CN(C)CCCN(C(=O)CCOc1ccccc1)c1nc2ccc(F)cc2s1 | x | 3.5µM* | u | u | -125% | 15µM* | u | 8.2µM* | u
CCCc1cc(=O)n2[nH]c(-c3ccc(C)cc3)nc2n1 | 13% | -10% | -15% | i | -4% | x | x | x | x
c1cnn(-c2ccc(-c3nc(C4CCOC4)no3)cc2)c1 (centres undefined) | x | x | 21% | x | x | x | x | x | x
Cc1ccc(Cc2c(-c3ccc(Cl)cc3)nc3cc(C)ccn23)cc1 | 1% | 6% | u | u | -4% | x | x | x | x
O=C(NNC(=O)c1ccc([N+](=O)[O-])cc1)c1ccc(Br)cc1 | -6% | 8% | -12% | i | -2% | x | x | x | x
CCOc1ccc(NC(=O)c2cc(-c3ccc[nH]3)n[nH]2)cc1 | x | x | -22% | x | x | x | x | x | x
Cc1ccc(-c2csc(N(CCO)CCCn3c(C(F)(F)F)nc4cc(C(F)(F)F)ccc43)n2)cc1 | 2% | 7.1µM* | -13% | u | -12% | 21µM* | -25% | u | -4%
SMILES | ATXN2 expr inh | TGFb SMAD3 inh | 12-LOX inh | ATXN viability | HepG2 tox-1 | TGFb CAGA inh | HepG2 tox-2 | TGFb CCL64 inh | COP TGFb inh
CC(Oc1ccc(Cl)cc1Cl)C(=O)N1CC(=O)Nc2ccccc21 (centres undefined) | x | x | -6% | x | x | x | x | x | x
Nc1nc(-c2ccc3c(c2)CCC(=O)N3)cs1 | -4%[11.3 µM] | -14% | -19% | i | -16% | x | x | x | x
O=C(c1ccco1)N1CCN(C(=O)C2CCCc3c2[nH]c2ccc(Cl)cc32)CC1 (centres undefined) | 27% | 1µM* | u | i | -34% | u | u | u | 10%
CC(=O)Oc1ccc(N2C(=O)C3C4C=CC(CO)(O4)C3C2=O)cc1 (centres undefined) | 1% | 8% | -14% | u | 17% | x | x | x | x
CC(C)NC(=O)N1CCC2(CC1)CN(C(=O)Cc1cccc(O)c1)Cc1ccccc1O2 | x | x | 1%[6.33 µM] | x | x | x | x | x | x
COc1ccc(-c2c(C(F)(F)F)[nH]n3c(=O)cc(-c4ccccc4)nc23)cc1 | -4% | u | 11µM* | x | -62% | 16µM* | 16µM* | 8.2µM* | 34%
CC(=O)N(c1ccccc1C)C1CCCC1 | 6% | -1% | -1% | i | 21% | x | x | x | x
CCC1Oc2ccc(C)cc2N(CC(=O)N(Cc2ccc(C)o2)C2CCCC2)C1=O (centres undefined) | -4% | 18µM* | -20% | i | 3% | 12µM* | -26% | u | -2%
OCCCNc1cc(-c2ccnc(Nc3cccc(Cl)c3)n2)ccn1 | 0.16µM* | 0.28µM* | 5% | u | -5% | 0.058µM* | 0.23µM* | 0.18µM* | 26%
COc1ccc2c(c1)OC[C@H]1[C@H]2N2C(=O)CN(Cc3ccc(Cl)cc3)C(=O)[C@@]2(C)[C@H]1c1ccccc1 | 0% | 5µM* | u | i | -25% | u | -4% | -1% | 0%
CCOc1ccccc1CN1CCCC(c2nc(-c3cccnc3)no2)CCNC(=O)CC1 (centres undefined) | x | x | 12% | x | x | x | x | x | x
